PubChem BioAssay (Tox21)
Several values for one entry are separate records, joined by “and”; a condition that tells them apart may be missing. Identical values can stand only once. Results filed as inconclusive are left out. Activity calls are given as the source filed them. Unless noted, the call rests on the fitted dose curve; in most records, active means well fitted curve in the direction sought with a large enough effect in the repeat runs; inconclusive means weak or mixed curves; inactive means no such curve, though single readings can be large; an effect the other way counts as inactive or inconclusive.

Legend:
[1] = qHTS assay to identify aromatase inhibitors - cell viability counter screen (AID 743084);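 further: cells stimulated with testosterone during compound exposure; nearly all actives have a fitted effect of over 55% in size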; further: potency means the concentration at half of the fitted maximal effect
[2] = target: Aryl hydrocarbon receptor (Homo sapiens) (UniProt P35869); assay: qHTS assay to identify small molecule that activate the aryl hydrocarbon receptor (AhR) signaling pathway (AID 743085); further: nearly all actives have a fitted effect of over 15% in size; further: potency means the concentration at half of the fitted maximal effect;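 on activation: HG2L7.5c1 human HepG2 liver cells with stably integrated DRE-driven firefly reporter; series mostly up to about 70 µM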
Aryl hydrocarbon receptor (Homo sapiens), sequence (P35869 whole entry, looked up): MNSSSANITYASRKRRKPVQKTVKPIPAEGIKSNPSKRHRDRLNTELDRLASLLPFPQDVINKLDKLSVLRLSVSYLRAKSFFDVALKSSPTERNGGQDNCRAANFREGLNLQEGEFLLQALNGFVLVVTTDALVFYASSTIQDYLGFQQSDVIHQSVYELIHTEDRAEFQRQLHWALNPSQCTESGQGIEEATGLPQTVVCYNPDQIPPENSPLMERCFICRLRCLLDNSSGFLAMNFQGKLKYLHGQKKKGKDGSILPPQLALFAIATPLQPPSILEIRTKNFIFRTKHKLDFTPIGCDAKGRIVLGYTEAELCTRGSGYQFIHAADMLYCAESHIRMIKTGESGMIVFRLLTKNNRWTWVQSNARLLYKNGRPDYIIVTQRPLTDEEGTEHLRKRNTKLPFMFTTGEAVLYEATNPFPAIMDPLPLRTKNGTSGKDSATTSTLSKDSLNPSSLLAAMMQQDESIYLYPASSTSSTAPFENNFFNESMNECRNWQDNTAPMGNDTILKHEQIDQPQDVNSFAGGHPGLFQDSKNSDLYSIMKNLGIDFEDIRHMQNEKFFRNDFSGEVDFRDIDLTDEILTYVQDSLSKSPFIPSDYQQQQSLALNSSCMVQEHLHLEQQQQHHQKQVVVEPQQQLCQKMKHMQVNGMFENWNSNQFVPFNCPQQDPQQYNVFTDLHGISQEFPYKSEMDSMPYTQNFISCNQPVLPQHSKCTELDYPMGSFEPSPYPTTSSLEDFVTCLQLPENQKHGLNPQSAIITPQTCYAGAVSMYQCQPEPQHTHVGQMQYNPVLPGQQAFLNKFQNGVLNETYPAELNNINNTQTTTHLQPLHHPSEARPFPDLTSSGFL
Summary of the method: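 24 h compound exposure, 37C, HepG2-derived HG2L7.5c1 cells with DRE-responsive luciferase. Readouts: fluorescence viability, then luminescence at room temperature after 30 min.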

[3] = qHTS assay to identify small molecule that activate the aryl hydrocarbon receptor (AhR) signaling pathway - cell viability counter screen (AID 743086); further: nearly all actives have a fitted effect of over 45% in size; further: potency means the concentration at half of the fitted maximal effect
Summary of the method: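 HepG2-AhR-luc (HG2L7.5c1) cells, 4000/well, were preincubated 5 h at 37C, exposed to compound in qHTS format for 24 hr at 37C, then given CellTiter-Fluor for 30 min; viability was read as fluorescence in the reporter wells.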

[4] = target: Peroxisome proliferator-activated receptor gamma (Homo sapiens) (UniProt P37231); assay: qHTS assay to identify small molecule agonists of the peroxisome proliferator-activated receptor gamma (PPARg) signaling pathway (AID 743094; active means well fitted activation curve with a large enough effect in the signal ratio in the repeat runs, not every such curve was filed as active; the % refers to the signal ratio)
Peroxisome proliferator-activated receptor gamma (Homo sapiens), sequence (P37231 whole entry, looked up): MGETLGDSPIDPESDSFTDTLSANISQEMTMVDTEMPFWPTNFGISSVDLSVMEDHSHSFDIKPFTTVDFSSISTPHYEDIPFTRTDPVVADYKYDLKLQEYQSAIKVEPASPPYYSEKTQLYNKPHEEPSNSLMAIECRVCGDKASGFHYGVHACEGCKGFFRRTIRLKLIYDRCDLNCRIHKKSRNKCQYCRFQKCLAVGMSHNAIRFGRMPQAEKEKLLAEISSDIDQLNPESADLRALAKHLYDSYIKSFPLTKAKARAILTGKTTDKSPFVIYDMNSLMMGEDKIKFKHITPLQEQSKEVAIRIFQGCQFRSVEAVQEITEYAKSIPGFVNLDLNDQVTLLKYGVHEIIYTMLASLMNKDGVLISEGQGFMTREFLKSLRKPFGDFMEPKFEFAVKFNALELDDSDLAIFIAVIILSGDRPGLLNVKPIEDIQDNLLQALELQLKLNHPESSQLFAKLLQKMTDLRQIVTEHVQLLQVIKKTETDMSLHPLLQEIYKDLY
Summary of the method: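 Reporter activation was scored by fluorescence of cleaved LiveBLAzer B/G substrate (1 h, room temperature) in PPARg-bla HEK293H cells previously treated 17 h at 37C with DMSO-dissolved compounds.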

[5] = target: Peroxisome proliferator-activated receptor gamma (Homo sapiens) (UniProt P37231); assay: qHTS assay to identify small molecule antagonists of the peroxisome proliferator-activated receptor gamma (PPARg) signaling pathway (AID 743191; calls by dose curve; further: series mostly up to about 63 µM; nearly all actives have a fitted effect of over 30% in size)
Summary of the method: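 GeneBLAzer PPARg UAS-bla HEK293H cells carrying a UAS-driven beta-lactamase reporter were plated at 3000 cells/well, preincubated 5 h at 37C, then given compound for 17 h at 37C; LiveBLAzer B/G FRET substrate was read after 1 h at room temperature.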

[6] = qHTS assay to identify small molecule antagonists of the peroxisome proliferator-activated receptor gamma (PPARg) signaling pathway - cell viability counter screen (AID 743194); further: nearly all actives have a fitted effect of over 55% in size
Summary of the method: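 PPARg-UAS-bla HEK293H cells were plated, rested 5 h at 37 C, then treated with compounds plus rosiglitazone (50 nM final) for 17 h at 37 C; viability was then read by CellTiter-Glo luminescence after 30 min at room temperature.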

[7] = qHTS assay for small molecule agonists of the antioxidant response element (ARE) signaling pathway (AID 743202; active means well fitted activation curve with a large enough effect in the signal ratio in the repeat runs, not every such curve was filed as active; the % refers to the signal ratio; further: potency means the concentration at half of the fitted maximal effect)
Summary of the method: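 Following a 16 h, 37 C exposure of reporter HepG2 cells (ARE-driven beta-lactamase, 2,000 cells/well) to compounds, FRET substrate was applied for 2 h at room temperature and fluorescence intensity recorded.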

[8] = qHTS assay for small molecule agonists of the antioxidant response element (ARE) signaling pathway - cell viability counter screen (AID 743203; calls by dose curve; further: nearly all actives have a fitted effect of over 55% in size)
Summary of the method: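 Viability counter screen: stably transfected ARE-bla HepG2 line, 16 hrs compound exposure at 37C/5% CO2, ATP-based CellTiter-Glo luminescence measured in the reporter wells.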

[9] = qHTS assay for small molecule activators of the heat shock response signaling pathway - cell viability counter screen (AID 743209); further: nearly all actives have a fitted effect of over 50% in size
Summary of the method: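 Viability of HSE-bla HeLa cells is measured with CellTiter-Glo in the wells already used for the reporter read. Compound exposure lasts 5 h at 37 C, and luminescence is read after 30 min at room temperature.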

[10] = qHTS assay to identify small molecule agonists of the peroxisome proliferator-activated receptor delta (PPARd) signaling pathway - cell viability counter screen (AID 743211); further: nearly all actives have a fitted effect of over 55% in size
Summary of the method: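 Luminescent ATP viability assay (CellTiter-Glo, 30 min RT) in UAS-bla HEK293H cells carrying the PPAR delta reporter construct, 3000 cells/well, after a 17 h compound treatment at 37 C.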

[11] = qHTS assay to identify small molecule antagonists of the peroxisome proliferator-activated receptor delta (PPARd) signaling pathway - cell viability counter screen (AID 743213); further: nearly all actives have a fitted effect of over 50% in size
Summary of the method: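 Same-well viability: cells pre-incubated 5 h, dosed with compound plus 300 nM L165041, kept 17 h at 37 C, FRET substrate 2 h RT, then CellTiter-Glo 30 min RT and luminescence.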

[12] = target: Peroxisome proliferator-activated receptor delta (Homo sapiens) (UniProt Q03181); assay: qHTS assay to identify small molecule antagonists of the peroxisome proliferator-activated receptor delta (PPARd) signaling pathway (AID 743215; active means well fitted inhibition curve with a large enough effect in the signal ratio in the repeat runs, not every such curve was filed as active; the % refers to the signal ratio;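 further: cells stimulated with agonist L165041 at 300 nM final during compound exposure; series mostly up to about 62 µM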)
Peroxisome proliferator-activated receptor delta (Homo sapiens), sequence (Q03181 whole entry, looked up): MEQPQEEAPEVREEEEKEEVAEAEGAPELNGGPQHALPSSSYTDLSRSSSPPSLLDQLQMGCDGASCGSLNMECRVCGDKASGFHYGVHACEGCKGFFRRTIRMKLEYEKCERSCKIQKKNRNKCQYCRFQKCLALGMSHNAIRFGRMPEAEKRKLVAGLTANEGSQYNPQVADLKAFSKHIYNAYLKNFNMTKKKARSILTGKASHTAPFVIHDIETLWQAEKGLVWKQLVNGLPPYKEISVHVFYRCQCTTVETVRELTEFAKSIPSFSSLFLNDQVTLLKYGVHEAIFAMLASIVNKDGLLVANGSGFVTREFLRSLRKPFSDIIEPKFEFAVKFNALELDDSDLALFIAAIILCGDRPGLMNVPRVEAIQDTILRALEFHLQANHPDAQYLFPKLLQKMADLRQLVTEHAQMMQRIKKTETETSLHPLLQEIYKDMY
Summary of the method: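 Plated HEK293H PPARd-bla cells rested 5 h at 37 C and 5% CO2. Compound, then agonist L165041 at 300 nM final, was added; 17 h at 37 C followed. Substrate loading, 2 h room temperature, fluorescence measured.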

[13] = target: Bile acid receptor (Homo sapiens) (UniProt Q96RI1); assay: qHTS assay to identify small molecule antagonists of the farnesoid-X-receptor (FXR) signaling pathway (AID 743217; active means well fitted inhibition curve with a large enough effect in the signal ratio in the repeat runs, not every such curve was filed as active; the % refers to the signal ratio)
Bile acid receptor (Homo sapiens), sequence (Q96RI1 whole entry, looked up): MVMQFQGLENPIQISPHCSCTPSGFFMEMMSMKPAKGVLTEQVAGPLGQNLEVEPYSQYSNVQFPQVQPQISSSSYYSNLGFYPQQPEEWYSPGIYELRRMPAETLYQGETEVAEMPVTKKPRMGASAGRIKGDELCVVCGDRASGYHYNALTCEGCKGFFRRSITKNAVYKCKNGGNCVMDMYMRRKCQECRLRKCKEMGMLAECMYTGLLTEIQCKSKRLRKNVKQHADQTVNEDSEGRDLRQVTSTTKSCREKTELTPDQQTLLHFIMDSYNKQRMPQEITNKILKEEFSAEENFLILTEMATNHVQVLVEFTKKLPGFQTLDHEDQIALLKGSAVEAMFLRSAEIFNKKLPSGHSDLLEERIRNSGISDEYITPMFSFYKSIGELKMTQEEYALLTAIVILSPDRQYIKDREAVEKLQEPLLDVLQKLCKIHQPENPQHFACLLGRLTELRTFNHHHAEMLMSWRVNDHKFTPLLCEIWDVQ
Summary of the method: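 Screen of the Tox21 10K library in quantitative HTS format using FXR-UAS-bla HEK 293T reporter cells. Agonist chenodeoxycholic acid, 50 uM final, added with compounds; 16 h incubation at 37 °C; beta-lactamase FRET fluorescence measured.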

[14] = qHTS assay to identify small molecule agonists of the farnesoid-X-receptor (FXR) signaling pathway - cell viability counter screen (AID 743218); further: nearly all actives have a fitted effect of over 45% in size
Summary of the method: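 Viability of FXR-bla HEK 293T cells is measured by ATP-based CellTiter-Glo luminescence following 16 h compound treatment at 37 C and a prior 2 h room-temperature beta-lactamase substrate step.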

[15] = target: Bile acid receptor (Homo sapiens) (UniProt Q96RI1); assay: qHTS assay to identify small molecule agonists of the farnesoid-X-receptor (FXR) signaling pathway (AID 743220; active means well fitted activation curve with a large enough effect in the signal ratio in the repeat runs, not every such curve was filed as active; the % refers to the signal ratio)
Summary of the method: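 FXR-UAS-bla HEK 293T cells carrying a UAS-driven beta-lactamase reporter were plated for 5 h at 37C/5% CO2, then exposed to DMSO-dissolved Tox21 10K compounds for 16 h at 37C. A LiveBLAzer B/G FRET substrate was loaded for 2 h at room temperature before fluorescence reading.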

[16] = qHTS assay to identify small molecule antagonists of the farnesoid-X-receptor (FXR) signaling pathway - cell viability counter screen (AID 743221; active means well fitted cell-killing curve with a large enough effect in the repeat runs, not every such curve was filed as active; further: nearly all actives have a fitted effect of over 50% in size)
Summary of the method: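 In GeneBLAzer FXR-UAS-bla HEK 293T cells stimulated with 50 uM chenodeoxycholic acid (final), compounds acted for 16 h at 37 C. Viability was assessed afterwards by CellTiter-Glo luminescence.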

[17] = target: Vitamin D3 receptor (Homo sapiens) (UniProt P11473); assay: qHTS assay to identify small molecule antagonists of the vitamin D receptor (VDR) signaling pathway (AID 743223; active means well fitted inhibition curve with a large enough effect in the signal ratio in the repeat runs, not every such curve was filed as active; the % refers to the signal ratio)
Vitamin D3 receptor (Homo sapiens), sequence (P11473 whole entry, looked up): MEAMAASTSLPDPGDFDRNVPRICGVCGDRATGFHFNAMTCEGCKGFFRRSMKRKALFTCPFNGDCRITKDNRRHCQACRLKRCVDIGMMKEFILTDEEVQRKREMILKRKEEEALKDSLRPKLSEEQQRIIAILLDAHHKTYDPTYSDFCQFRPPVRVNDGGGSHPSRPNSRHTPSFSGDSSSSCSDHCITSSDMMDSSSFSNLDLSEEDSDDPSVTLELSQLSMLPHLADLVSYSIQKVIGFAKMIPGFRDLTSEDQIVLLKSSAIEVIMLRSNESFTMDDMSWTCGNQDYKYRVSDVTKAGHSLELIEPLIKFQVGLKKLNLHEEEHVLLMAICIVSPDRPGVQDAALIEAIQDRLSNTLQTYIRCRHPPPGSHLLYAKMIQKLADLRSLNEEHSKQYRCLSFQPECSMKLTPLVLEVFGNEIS
Summary of the method: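 Agonist 1alpha,25-dihydroxyvitamin D3 (3 nM in well) was added with each compound to VDR-bla cells preincubated 4 h. Cells stood 16 h at 37C, then FRET substrate 2 h at room temperature; fluorescence intensity recorded.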

[18] = qHTS assay for small molecule activators of the heat shock response signaling pathway (AID 743210; active means well fitted activation curve with a large enough effect in the signal ratio in the repeat runs, with a control signal flat, not every such curve was filed as active; the % refers to the signal ratio; further: series mostly up to about 63 µM)
Summary of the method: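 Heat shock element–beta-lactamase HeLa reporter cells; qHTS with compounds for 5 h at 37 C; detection by FRET substrate fluorescence after 2.5 h at RT.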

[19] = target: Vitamin D3 receptor (Homo sapiens) (UniProt P11473); assay: qHTS assay to identify small molecule agonists of the vitamin D receptor (VDR) signaling pathway (AID 743222; calls by dose curve)
Summary of the method: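 Fluorescence from cleaved LiveBLAzer B/G FRET substrate served as readout. VDR-bla cells had been treated 16 h at 37C with test compounds in DMSO, following a 4 h settling period, and substrate was loaded for 2 h at RT.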

[20] = target: Peroxisome proliferator-activated receptor delta (Homo sapiens) (UniProt Q03181); assay: qHTS assay to identify small molecule agonists of the peroxisome proliferator-activated receptor delta (PPARd) signaling pathway (AID 743212; calls by dose curve)
Summary of the method: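 Beta-lactamase reporter read by fluorescence (LiveBLAzer B/G FRET, 2 h, room temperature). Test agents, in DMSO, incubated at 37 C with PPARd-bla HEK293H cells.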

Measured: Potency

CN(C)CCOC(C)(c1ccccc1)c1ccccn1 (configuration not stated)
not listed: [18] | [19] | [20]
inactive: all other assays above

CC(=O)C(=O)O
not listed: [13] | [15] | [20]
inactive: all other assays above

Cc1cccc(C)c1
not listed: [13] | [15] | [18] | [20]
inactive: all other assays above

O=C1NC(=O)C(c2ccccc2)(c2ccccc2)N1
not listed: [13] | [15] | [17] | [19] | [20]
inactive: all other assays above

CC(C)C(=O)Nc1ccc([N+](=O)[O-])c(C(F)(F)F)c1
active: [7] 19.3 µM and 23.7 µM
not listed: [12] | [17] | [18] | [19] | [20]
inactive: all other assays above

CC1(C)O[C@@H]2C[C@H]3[C@@H]4CCC5=CC(=O)C=C[C@]5(C)[C@@]4(F)[C@@H](O)C[C@]3(C)[C@]2(C(=O)CO)O1
not listed: [18] | [19] | [20]
inactive: all other assays above

O=C(O)CC(O)C(=O)O (configuration not stated)
not listed: [12] | [13] | [15] | [19] | [20]
inactive: all other assays above

Cc1cn([C@H]2C=C[C@@H](CO)O2)c(=O)[nH]c1=O
not listed: [18] | [20]
inactive: all other assays above

NS(=O)(=O)O
not listed: [13] | [15] | [18] | [20]
inactive: all other assays above

NC(=O)c1cccnc1
not listed: [18] | [19]
inactive: all other assays above

CC12CCC(CC1)C(C)(C)O2
not listed: [18] | [19] | [20]
inactive: all other assays above

O=S1(=O)OC(c2ccc(O)cc2)(c2ccc(O)cc2)c2ccccc21
active: [1] 27.3 µM | [3] 24.3 µM
not listed: [13] | [15] | [18] | [20]
inactive: all other assays above

Cc1ncc([N+](=O)[O-])n1CCO
not listed: [13] | [15] | [17] | [19] | [20]
inactive: all other assays above

NS(=O)(=O)c1cc2c(cc1Cl)NCNS2(=O)=O
not listed: [12] | [18] | [19] | [20]
inactive: all other assays above

Nc1c(N=Nc2ccc(-c3ccc(N=Nc4cc(S(=O)(=O)O)c5ccccc5c4N)cc3)cc2)cc(S(=O)(=O)O)c2ccccc12
active: [1] 13.3 µM and 4.32 µM | [2] 23.7 µM and 24.3 µM | [3] 21.1 µM and 9.68 µM
not listed: [5] | [7] | [8] | [18] | [19] | [20]
inactive: all other assays above
